According to PubChem BioAssay (NCATS):
Values joined by “and” are separate entries in the source; they are usually repeats but may differ in a detail not shown here. Equal values may be shown once. Results filed as inconclusive are left out. Some structures have more than one record in an assay (separate samples or runs), and their calls can disagree. Active and inactive are the calls of the source. Unless noted, calls come from the whole dose curve; as a rule, active = well fitted curve in the direction sought with a large enough effect; inconclusive = small, poorly fitted or top-dose-only effect, or another doubt; inactive = no such curve, though single readings can be large; an effect the other way counts as inactive or inconclusive.

Assays:
[1] = MultiTox-Fluor Cytotoxicity Assay - LYMP1-002 - Live Cells (AID 955)
Procedure, shortened: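 Human lymphoblastoid LYMP1-002 cells, 2500/well in complete medium, rested 5 hr at 37 C, then exposed to compounds for 16 hr at 37 C. Live-cell protease cleavage of GF-AFC read by fluorescence (Ex/Em 405/510) after 60 min at room temperature; AC50 from Hill fits.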

[2] = MultiTox-Fluor Cytotoxicity Assay - LYMP1-003 - Dead Cells (AID 961); note: nearly all actives have a fitted effect of over 70% in size
Procedure, shortened: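 LYMP1-003 lymphoblastoid, 2500 cells/well, 5 hr settle then 16 hr cpd at 37 C; MultiTox-Fluor reagent 60 min RT; Ex/Em 485/520 dead-cell signal; norm. DMSO = 0%, 15 uM tetraoctylammonium bromide = 100%; Hill AC50.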

[3] = MultiTox-Fluor Cytotoxicity Assay - LYMP1-003 - Live Cells (AID 962);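 note: cytotoxic hits lower the live-cell protease signal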
Procedure, shortened: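 LYMP1-003 human lymphoblastoid cells (2500/well) in complete medium were preincubated 5 hr at 37 C, then exposed to compounds for 16 hr at 37 C. Live-cell protease cleavage of GF-AFC read by fluorescence (Ex/Em 405/510); AC50 from Hill fits.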

[4] = Cell Viability - LYMP1-003 - Assay at 24 hr (AID 963)
Procedure, shortened: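 Human lymphoblastoid LYMP1-003 cells (2500/well) were rested 5 hr at 37 C, then exposed to compounds in complete medium for 24 hr at 37 C. Cellular ATP was quantified by CellTiter-Glo luminescence, and AC50 values came from Hill fits of concentration-response data.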

[5] = Cell Viability - LYMP1-003 - Assay at 40 hr (AID 964); note: series mostly up to about 92 µM; nearly all actives have a fitted effect of over 60% in size
Procedure, shortened: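 Human lymphoblastoid LYMP1-003 cells, 2500/well in complete medium, rested 5 hr at 37 C, then exposed to compounds for 40 hr at 37 C. Viability read as intracellular ATP by CellTiter-Glo luminescence; AC50 from Hill fits of concentration-response data.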

[6] = Cell Viability - LYMP2-003 (AID 965);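 note: cells exposed to compounds for 24 h before reading; nearly all actives have a fitted effect of over 50% in size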
Procedure, shortened: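 Human lymphoblastoid cells (2500/well) were pre-incubated 5 hr at 37 C, then exposed to compounds over a concentration range for 24 hr at 37 C. Intracellular ATP was read by CellTiter-Glo luminescence; AC50 came from Hill-equation fits.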

[7] = Cell Viability - LYMP2-004 (AID 966); note: nearly all actives have a fitted effect of over 65% in size
Procedure, shortened: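 Human lymphoblastoid cells (2500/well) in complete medium were treated with compounds for 24 hr at 37 C, then intracellular ATP was measured by CellTiter-Glo luminescence. AC50 values came from Hill-equation fits of concentration-response data.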

[8] = Cell Viability - LYMP2-009 (AID 968); note: series mostly up to about 92 µM; nearly all actives have a fitted effect of over 55% in size
[9] = Cell Viability - LYMP2-011 (AID 969); note: nearly all actives have a fitted effect of over 60% in size
Procedure, shortened: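 Human lymphoblastoid cells (2500/well) were plated in complete medium, preincubated 5 hr at 37 C, then exposed to compounds for 24 hr at 37 C. Intracellular ATP was read by CellTiter-Glo luminescence, and AC50 came from Hill-equation concentration-response fits.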

[10] = Cell Viability - LYMP2-015 (AID 971); note: nearly all actives have a fitted effect of over 55% in size
Procedure, shortened: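 Human lymphoblastoid cells (2500/well) in complete medium were preincubated 5 hr at 37 C, then compound-treated 24 hr at 37 C. Intracellular ATP was read by CellTiter-Glo luminescence after 30 min at room temperature; AC50 came from Hill-equation concentration-response fits.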

[11] = Cell Viability - LYMP2-017 (AID 972); note: series mostly up to about 92 µM; nearly all actives have a fitted effect of over 55% in size
Procedure, shortened: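 Human lymphoblastoid cells (2500/well) were seeded in complete medium, held 5 hr at 37 C, then exposed to compounds for 24 hr at 37 C. Intracellular ATP was read by CellTiter-Glo luminescence after 30 min at room temperature, with AC50 values from Hill-equation fits.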

[12] = Cell Viability - LYMP2-019 (AID 973); note: nearly all actives have a fitted effect of over 55% in size
Procedure, shortened: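 Human lymphoblastoid cells were seeded at 2500 cells/well, preincubated 5 hr at 37 C, then exposed to compounds for 24 hr at 37 C in complete medium. Intracellular ATP was measured by CellTiter-Glo luminescence; AC50 from Hill fits.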

[13] = Cell Viability - LYMP2-021 (AID 974)
Procedure, shortened: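 Human lymphoblastoid cells (2500/well) were preincubated 5 hr at 37 C, then exposed to compounds for 24 hr at 37 C in complete medium. Intracellular ATP was read by CellTiter-Glo luminescence; AC50 came from Hill-equation fits of concentration-response data.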

[14] = Cell Viability - LYMP2-025 (AID 976); note: series mostly up to about 92 µM
Procedure, shortened: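 Human lymphoblastoid LYMP2-025 cells (2500/well) were pre-incubated 5 hr at 37 C, then treated with compounds for 24 hr at 37 C in complete medium. Viability was read as intracellular ATP by CellTiter-Glo luminescence; AC50 from Hill fits.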

[15] = Cell Viability - LYMP2-002 (AID 977); note: series mostly up to about 92 µM
Procedure, shortened: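 Human lymphoblastoid LYMP2-002 cells, 2500 per well, exposed to compounds for 24 h at 37 C in complete medium; viability read as intracellular ATP by CellTiter-Glo luminescence, AC50 from Hill fits.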

[16] = Cell Viability - LYMP2-006 (AID 978); note: series mostly up to about 92 µM; nearly all actives have a fitted effect of over 60% in size
Procedure, shortened: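 Human lymphoblastoid cells, 2500 per well, were preincubated 5 hr at 37 C, then exposed to compounds for 24 hr at 37 C in complete medium. Viability was read as intracellular ATP by CellTiter-Glo luminescence; AC50 from Hill-equation fits of qHTS concentration-response data.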

[17] = MultiTox-Fluor Cytotoxicity Assay - LYMP1-002 - Dead Cells (AID 960); note: nearly all actives have a fitted effect of over 60% in size; note: potency is the fitted concentration of half-maximal effect
Procedure, shortened: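 Human lymphoblastoid cells (LYMP1-002), 2500/well in complete medium, were exposed to compounds for 16 hr at 37 C. Dead-cell protease activity was read as bis-AAF-R110 fluorescence (Ex/Em 485/520), normalized to DMSO and 15 uM tetraoctylammonium bromide; AC50 from Hill fits.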

[18] = Cell Viability - LYMP2-005 (AID 967); note: series mostly up to about 92 µM
Procedure, shortened: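 CellTiter-Glo luminescence (cellular ATP) read-out; LYMP2-005 lymphoblastoid cells, 2500/well, 5 h pre-incubation, then 24 h compound exposure at 37 C in complete medium. Tetraoctylammonium bromide positive control; AC50 by standard Hill fit.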

[19] = target: Pyruvate kinase PKM (Homo sapiens) (UniProt P14618); experiment: qHTS Assay for Activators of Human Muscle Pyruvate Kinase (AID 954; active = well fitted curve in the direction sought with a large enough effect, not every such curve was filed as active)
Procedure, shortened: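 Reaction: 0.1 nM purified PKM2 with 0.5 mM phosphoenolpyruvate and 0.1 mM ADP, room temperature, 1 h. Readout: luciferase-based ATP luminescence after stop reagent. Activators judged against a 0.3 nM enzyme column.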

[20] = target: Alpha-galactosidase (Coffea arabica) (UniProt Q42656); experiment: Counterscreen for Glucocerebrosidase Inhibitors: qHTS Assay for Coffee Bean alpha-Galactosidase at pH 4.5 (AID 957); note: series mostly up to about 77 µM
Procedure, shortened: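 Green coffee bean enzyme (2 nM final) was incubated with compounds (0.7 nM to 77 uM) and 4-methylumbelliferyl alpha-D-galactopyranoside (80 uM final) in 50 mM citric acid, 0.005% Tween-20, pH 4.5, 20 min at room temperature; AC50 from Hill fits.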

Measured: Potency

Alpha-galactosidase (Coffea arabica), sequence (Q42656 whole entry, looked up): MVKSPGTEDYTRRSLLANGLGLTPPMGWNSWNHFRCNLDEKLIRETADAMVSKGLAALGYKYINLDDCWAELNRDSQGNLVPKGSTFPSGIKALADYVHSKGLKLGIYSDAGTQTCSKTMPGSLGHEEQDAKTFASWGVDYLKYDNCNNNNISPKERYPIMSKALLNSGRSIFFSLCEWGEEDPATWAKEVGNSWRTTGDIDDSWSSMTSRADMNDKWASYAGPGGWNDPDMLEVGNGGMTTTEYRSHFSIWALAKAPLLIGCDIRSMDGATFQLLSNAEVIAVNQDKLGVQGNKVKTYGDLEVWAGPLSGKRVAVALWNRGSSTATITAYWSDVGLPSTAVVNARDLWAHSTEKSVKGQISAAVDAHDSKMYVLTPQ
Pyruvate kinase PKM (Homo sapiens), sequence (P14618 whole entry, looked up): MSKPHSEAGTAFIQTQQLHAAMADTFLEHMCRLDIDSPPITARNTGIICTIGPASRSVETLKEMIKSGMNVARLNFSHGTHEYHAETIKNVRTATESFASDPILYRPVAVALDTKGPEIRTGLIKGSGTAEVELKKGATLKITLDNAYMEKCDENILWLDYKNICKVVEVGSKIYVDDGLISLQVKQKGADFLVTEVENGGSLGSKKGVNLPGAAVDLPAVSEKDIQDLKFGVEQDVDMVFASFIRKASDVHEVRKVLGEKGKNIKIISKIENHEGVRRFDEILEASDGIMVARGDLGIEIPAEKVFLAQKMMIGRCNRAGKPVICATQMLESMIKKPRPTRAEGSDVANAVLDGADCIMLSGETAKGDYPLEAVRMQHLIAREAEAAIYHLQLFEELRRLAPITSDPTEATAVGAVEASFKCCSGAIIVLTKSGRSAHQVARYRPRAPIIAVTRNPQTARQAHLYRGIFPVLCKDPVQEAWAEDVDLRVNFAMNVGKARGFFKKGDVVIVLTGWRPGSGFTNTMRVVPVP

CCOC(=O)CC(SP(=S)(OC)OC)C(=O)OCC (stereo unspecified)
not listed: [17] | [18] | [19] | [20]
inactive: all other assays above

Clc1ccc(C(c2ccc(Cl)cc2)C(Cl)(Cl)Cl)cc1
not listed: [4] | [19] | [20]
inactive: all other assays above

CCCCC/C=C\C/C=C\C/C=C\C/C=C\CCCC(=O)NCC(=O)O
inactive: [19] | [20]

NCCc1ccc(O)cc1
inactive: all assays above

Oc1ccc(Cl)cc1
not listed: [7] | [18] | [19] | [20]
inactive: all other assays above

C[C@]12CCC(=O)C=C1CC[C@@H]1[C@@H]2CC[C@@]2(C)[C@H]1CC[C@]2(C)O
not listed: [17] | [19] | [20]
inactive: all other assays above

CCCC(C)(COC(N)=O)COC(N)=O
not listed: [19] | [20]
inactive: all other assays above

O=C(O)CCCc1ccc(N(CCCl)CCCl)cc1
inactive: [19] | [1] | [20] | [17] | [2] | [3] | [4] | [12] | [14] | [15] | [16]

O=P1(N(CCCl)CCCl)NCCCO1 (stereo unspecified)
inactive: all assays above

CC(C)NC(C)C
not listed: [19] | [20]
inactive: all other assays above

O=c1[nH]oc2c1CCNC2
inactive: [19] | [20]

Nc1ccccc1C(=O)O
not listed: [18] | [19] | [20]
inactive: all other assays above

CC(C)(C)NC[C@H](O)COc1nsnc1N1CCOCC1
inactive: [20]

O=c1c(-c2ccc(O)cc2)coc2cc(O)cc(O)c12
inactive: [20]

CN1C[C@H](C(=O)N[C@]2(C)O[C@@]3(O)[C@@H]4CCCN4C(=O)[C@H](Cc4ccccc4)N3C2=O)C=C2c3cccc4[nH]cc(c34)C[C@H]21
not listed: [10] | [12] | [17] | [18] | [19] | [20]
inactive: all other assays above

CCC(C)(C)c1ccc(O)cc1
not listed: [19] | [20]
inactive: all other assays above

Nc1ccccc1
not listed: [15] | [17] | [19] | [20]
inactive: all other assays above

C[C@]12CCC(=O)C=C1CC[C@@H]1[C@@H]2CC[C@]2(C)C(=O)CC[C@@H]12
inactive and 15.8 µM (active): [17]
inactive: all other assays above

CCCCCCCCCCCCCCCC(=O)NCCO
inactive: [20]

CN1CCN(CC(=O)N2c3ccccc3C(=O)Nc3cccnc32)CC1
inactive: [20]

COC(=O)C(c1ccccc1)C1CCCCN1 (stereo unspecified)
not listed: [10] | [19] | [20]
inactive: all other assays above

COc1cc(-c2ccc(=O)[nH]n2)ccc1OC(F)F
inactive: [20]

COc1cc(OC)c(OC)cc1C=O
not listed: [19] | [20]
inactive: all other assays above

CC(=O)c1ccc(S(=O)(=O)NC(=O)NC2CCCCC2)cc1
inactive: [20]

COP(=S)(OC)Oc1ccc(SC)c(C)c1
not listed: [19] | [20]
inactive: all other assays above

C[C@]1(O)CC[C@H]2[C@@H]3CCC4=CC(=O)CC[C@]4(C)[C@@]3(F)[C@@H](O)C[C@@]21C
not listed: [19] | [20]
inactive: all other assays above

CC(C)c1cccc(C(C)C)c1O
not listed: [14]
inactive: all other assays above

O=C(CCCN1CCC2(CC1)C(=O)NCN2c1ccccc1)c1ccc(F)cc1
inactive: [19] | [20]

CN1C(C)(C)CCCC1(C)C
inactive: [20]

O=C(O)CN(CCN(CC(=O)O)CC(=O)O)CCN(CC(=O)O)CC(=O)O
inactive: [20]

NCCCNCCSP(=O)(O)O
inactive: [20]

O=c1[nH]c(=O)n([C@H]2C[C@H](O)[C@@H](CO)O2)cc1Br
inactive: [20]

NCCCCCC(=O)O
inactive: [20]

C[N+](C)(C)CCOC(N)=O
inactive: [20]

C1COC(NC(C2CC2)C2CC2)=N1
inactive: [20]

Cc1cnc(NC(=O)C2=C(O)c3ccccc3S(=O)(=O)N2C)s1
inactive: [20]

CCOC(=O)c1cnc2c(cnn2CC)c1NN=C(C)C
inactive: [20]

CNC[C@H](O)c1cccc(O)c1
inactive: [20]

CCN(CC)C(=O)c1ccc(O)c(OC)c1
inactive: [20]

NCCS(=O)(=O)O
inactive: [20]

CNCCCC12CCC(c3ccccc31)c1ccccc12
inactive: [20]

O=C(O)CCCCCCCC(=O)O
inactive: [20]

NC(=O)N1c2ccccc2C=Cc2ccccc21
inactive: [20]

FC(F)(F)c1ccccc1-n1ccnc1
inactive: [20]

Cc1scc2c1N(C(=O)CN1CCN(C)CC1)c1ccccc1NC2=O
inactive: [20]

COc1cc(NS(C)(=O)=O)ccc1Nc1c2ccccc2nc2ccccc12
inactive: [20]

CN(C)CCOC(=O)COc1ccc(Cl)cc1
inactive: [20]

O=C1NCC2(CCN(CCc3ccccc3)CC2)O1
inactive: [20]

CC(=O)Oc1cc(C(C)C)c(OCCN(C)C)cc1C
inactive: [20]

CN=C(NC#N)NCCSCc1nc[nH]c1C
inactive: [20]

O=c1[nH]cnc2[nH]ncc12
inactive: [20]

COc1ccc2[nH]cc(CCNC(C)=O)c2c1
inactive: [20]

CC(C)NNC(=O)c1ccncc1
inactive: [20]

COc1ccc2cc([C@H](C)C(=O)O)ccc2c1
inactive: [20]

NC(N)=NC(=O)Cc1c(Cl)cccc1Cl
inactive: [20]

C[C@H](CS)C(=O)N1CCC[C@H]1C(=O)O
inactive: [20]

Nc1ccc(S(=O)(=O)Nc2ccnn2-c2ccccc2)cc1
inactive: [20]

CCO/C([O-])=N/c1c[n+](N2CCOCC2)no1
inactive: [20]

COc1ccc(C2CNC(=O)C2)cc1OC1CCCC1 (stereo unspecified)
inactive: [20]
